Test results: PubChem BioAssay (EPA / NIEHS)
Records with an inconclusive call do not appear. Calls of active or inactive are those of the source. The calls were made as follows, unless noted: active = hit-call score of the fitted dose curve at least 0.9, where 1 is the maximum; inactive = score below 0.9.

Columns and labels:
[1] = read-out: Monokine induced gamma interferon (MIG), CXCL9 (gene 4283); assay: BSK_SAg_MIG: BioMAP Diversity Plus: SAg Assay for Monokine induced gamma interferon (MIG) Biomarker Activity (AID 2283092); details: primary human HUVEC with PBMC; actives raise or lower the signal
Method in brief: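 HUVEC plus human PBMC co-culture, chemicals dosed and MIG (CXCL9) quantified by ELISA at 24 h. Bidirectional curve fitting against DMSO as negative control and baseline, so both gain and loss of signal count as activity.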

[2] = BSK_SAg_PBMCCytotoxicity: PBMC Cytotoxicity Assessment in the BioMAP Diversity Plus: SAg Assay (AID 2283093); details: primary human HUVEC with PBMC;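 also: fitted both ways against DMSO so a hit may be loss or gain of signal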;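 as to AC50: PBMC superantigen activated with SEB plus TSST-1 one hour after compound addition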
Method in brief: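 PBMC viability by Alamar Blue reduction, fluorescence read at 546/580 nm after 6 h dye exposure. Cells were dosed 1 h before SEB plus TSST-1 activation (20 ng/mL final each), then held 90 h; endothelial/PBMC human co-culture.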

[3] = read-out: Interleukin-8 (IL8), CXCL8 (gene 3576); assay: BSK_SAg_IL8: BioMAP Diversity Plus: SAg Assay for Interleukin-8 (IL8) Biomarker Activity (AID 2283094); details: primary human HUVEC with PBMC; actives raise or lower the signal
Method in brief: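 Chemicals were dosed onto a human endothelial–PBMC co-culture, and IL-8 was quantified by ELISA after 24 h. Both increases and decreases were fitted relative to DMSO.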

[4] = BSK_SAg_Proliferation: Cell Proliferation Assessment in the BioMAP Diversity Plus: SAg Assay (AID 2283095); details: primary human HUVEC with PBMC;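 also: relative cell number as total protein by SRB absorbance in sub-confluent culture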
Method in brief: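 Absorbance of sulforhodamine B at 560 nm reports total protein in a human vascular endothelial/PBMC co-culture after 96 h chemical exposure. Gain or loss of signal is fitted in both directions against DMSO.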

[5] = BSK_SAg_SRB: Viability Assessment in the BioMAP Diversity Plus: SAg Assay (AID 2283096); details: primary human HUVEC with PBMC;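 also: cells read one day after compound addition; hits may be either gain or loss of signal compared with DMSO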
Method in brief: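 Compounds were added to a human vascular co-culture of umbilical vein endothelium and PBMC. After 24 h, parallel cultures were fixed with 10% TCA, stained with 0.1% sulforhodamine B and read at 560 nm. Gain or loss of signal was fitted relative to DMSO.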

[6] = target: human Acid Phosphatase 1 (ACP1), ACP1 (gene 52) (UniProt P24666); assay: NVS_ENZ_hACP1: NovaScreen (NVS) Enzymatic Assay for human Acid Phosphatase 1 (ACP1) (AID 2283136; active = hit-call score of the fitted dose curve at least 0.9, where 1 is the maximum)
Chain of human Acid Phosphatase 1 (ACP1), ACP1 (gene 52) (P24666 whole entry, looked up): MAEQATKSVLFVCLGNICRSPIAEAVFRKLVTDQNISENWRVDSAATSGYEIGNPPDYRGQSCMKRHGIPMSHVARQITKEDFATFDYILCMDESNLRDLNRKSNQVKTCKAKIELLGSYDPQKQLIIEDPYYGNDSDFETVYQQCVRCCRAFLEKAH
Method in brief: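 Cell-free fluorescence read-out of phosphatase activity, substrate and product separated by mobility shift, taken 1.5 h after compound addition; protein produced in Sf9. Single 25 uM duplicate screen, followed by concentration series for actives, scored as signal loss relative to DMSO.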

[7] = target: human Caspase 5 (CASP5), CASP5 (gene 838) (UniProt P51878); assay: NVS_ENZ_hCASP5: NovaScreen (NVS) Enzymatic Assay for human Caspase 5 (CASP5) (AID 2283137; active = hit-call score of the fitted dose curve at least 0.9, where 1 is the maximum)
Chain of human Caspase 5 (CASP5), CASP5 (gene 838) (P51878 whole entry, looked up): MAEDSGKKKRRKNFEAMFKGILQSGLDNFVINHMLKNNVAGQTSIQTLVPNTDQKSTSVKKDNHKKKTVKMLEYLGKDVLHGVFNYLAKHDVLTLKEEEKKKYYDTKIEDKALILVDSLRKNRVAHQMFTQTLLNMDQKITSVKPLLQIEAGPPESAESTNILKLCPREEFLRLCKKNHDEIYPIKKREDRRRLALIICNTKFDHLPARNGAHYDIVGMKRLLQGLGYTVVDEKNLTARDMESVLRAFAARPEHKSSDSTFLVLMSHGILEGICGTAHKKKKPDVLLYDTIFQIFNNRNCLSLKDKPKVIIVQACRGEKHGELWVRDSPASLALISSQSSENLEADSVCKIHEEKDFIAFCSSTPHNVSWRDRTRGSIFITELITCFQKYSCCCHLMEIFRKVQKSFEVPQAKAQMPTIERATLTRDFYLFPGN
Method in brief: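 Chemicals were first tested in duplicate at 25 uM against recombinant caspase 5 from E. coli. Activity was read by fluorescence intensity 2 hours after dosing. Those passing a preset inhibition threshold were retested in singleton concentration-response up to 50 uM.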

[8] = target: human Beta-secretase (BACE), BACE1 (gene 23621) (UniProt P56817); assay: NVS_ENZ_hBACE: NovaScreen (NVS) Enzymatic Assay for human Beta-secretase (BACE) (AID 2283140; active = hit-call score of the fitted dose curve at least 0.9, where 1 is the maximum;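 also: hits are inhibitors that reduce fluorescent substrate signal versus DMSO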)
Chain of human Beta-secretase (BACE), BACE1 (gene 23621) (P56817 whole entry, looked up): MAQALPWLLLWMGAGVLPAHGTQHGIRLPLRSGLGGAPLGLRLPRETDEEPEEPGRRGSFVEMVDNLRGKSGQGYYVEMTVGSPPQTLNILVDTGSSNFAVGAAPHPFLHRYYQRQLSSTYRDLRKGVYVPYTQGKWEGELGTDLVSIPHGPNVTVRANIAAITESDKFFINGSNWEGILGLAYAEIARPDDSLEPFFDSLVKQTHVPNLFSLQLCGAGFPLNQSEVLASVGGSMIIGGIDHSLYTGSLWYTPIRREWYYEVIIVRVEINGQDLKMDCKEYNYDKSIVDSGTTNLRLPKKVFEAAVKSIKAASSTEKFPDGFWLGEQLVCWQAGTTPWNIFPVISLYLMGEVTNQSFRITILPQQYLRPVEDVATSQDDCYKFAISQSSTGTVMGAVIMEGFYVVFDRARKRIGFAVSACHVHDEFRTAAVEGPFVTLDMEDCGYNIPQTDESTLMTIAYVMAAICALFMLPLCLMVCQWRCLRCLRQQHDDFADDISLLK
Method in brief: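 Fluorescence intensity read-out of protease activity defines this endpoint; signal loss relative to DMSO baseline marks inhibition. Recombinant enzyme from SF9 cells, cell-free format, 1 h exposure. Single-concentration duplicate screen (25 uM) precedes concentration-series follow-up.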

[9] = target: human AKT serine/threonine Kinase 2 (AKT2), AKT2 (gene 208) (UniProt P31751); assay: NVS_ENZ_hAKT2: NovaScreen (NVS) Enzymatic Assay for human AKT serine/threonine Kinase 2 (AKT2) (AID 2283141; active = hit-call score of the fitted dose curve at least 0.9, where 1 is the maximum)
Chain of human AKT serine/threonine Kinase 2 (AKT2), AKT2 (gene 208) (P31751 whole entry, looked up): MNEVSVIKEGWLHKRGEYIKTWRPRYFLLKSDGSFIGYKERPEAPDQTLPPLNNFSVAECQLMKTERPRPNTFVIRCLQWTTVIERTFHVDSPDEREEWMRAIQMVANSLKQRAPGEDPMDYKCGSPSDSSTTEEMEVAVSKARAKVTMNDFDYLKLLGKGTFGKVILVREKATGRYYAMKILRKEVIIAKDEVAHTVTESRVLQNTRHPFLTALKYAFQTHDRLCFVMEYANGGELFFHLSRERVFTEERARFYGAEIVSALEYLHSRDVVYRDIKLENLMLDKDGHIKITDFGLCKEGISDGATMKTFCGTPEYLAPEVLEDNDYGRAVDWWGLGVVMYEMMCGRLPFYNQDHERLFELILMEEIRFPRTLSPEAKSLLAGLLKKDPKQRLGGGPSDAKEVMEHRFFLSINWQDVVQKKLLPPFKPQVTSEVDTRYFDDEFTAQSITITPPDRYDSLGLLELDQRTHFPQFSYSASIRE
Method in brief: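 Cell-free fluorescence/electrophoretic mobility shift readout of recombinant human AKT2 activity, 1 h after chemical dosing. Duplicate primary screen at 25 uM, then singleton concentration-response up to 50 uM; loss of signal versus DMSO baseline.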

[10] = target: human AKT serine/threonine Kinase 1 (AKT1), AKT1 (gene 207) (UniProt P31749); assay: NVS_ENZ_hAKT1: NovaScreen (NVS) Enzymatic Assay for human AKT serine/threonine Kinase 1 (AKT1) (AID 2283138; active = hit-call score of the fitted dose curve at least 0.9, where 1 is the maximum)
Chain of human AKT serine/threonine Kinase 1 (AKT1), AKT1 (gene 207) (P31749 whole entry, looked up): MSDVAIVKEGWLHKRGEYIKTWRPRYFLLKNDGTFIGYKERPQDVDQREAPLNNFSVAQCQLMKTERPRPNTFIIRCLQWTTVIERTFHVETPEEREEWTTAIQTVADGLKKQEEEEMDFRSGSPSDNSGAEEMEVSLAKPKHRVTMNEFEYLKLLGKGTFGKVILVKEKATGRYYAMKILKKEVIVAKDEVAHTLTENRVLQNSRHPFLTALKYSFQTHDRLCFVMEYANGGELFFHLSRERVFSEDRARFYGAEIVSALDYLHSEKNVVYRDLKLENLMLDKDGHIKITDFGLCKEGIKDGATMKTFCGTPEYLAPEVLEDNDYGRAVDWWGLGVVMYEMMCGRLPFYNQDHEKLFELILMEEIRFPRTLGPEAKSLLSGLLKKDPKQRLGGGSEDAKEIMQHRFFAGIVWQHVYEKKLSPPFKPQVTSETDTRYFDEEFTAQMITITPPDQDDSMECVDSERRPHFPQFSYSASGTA
Method in brief: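 Compounds were first tested in duplicate at 25 uM, and those passing a threshold such as 30% inhibition were run in concentration-response to a maximum of 50 uM. Enzyme activity was measured after 1 h by fluorescence following substrate/product mobility-shift separation.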

Caspase-3 (Homo sapiens) = Caspase-3 (Homo sapiens) (UniProt P42574); assay: NVS_ENZ_hCASP3: NovaScreen (NVS) Enzymatic Assay for human Caspase 3 (CASP3) (AID 2283139; active = hit-call score of the fitted dose curve at least 0.9, where 1 is the maximum)
Chain of Caspase-3 (Homo sapiens) (P42574 whole entry, looked up): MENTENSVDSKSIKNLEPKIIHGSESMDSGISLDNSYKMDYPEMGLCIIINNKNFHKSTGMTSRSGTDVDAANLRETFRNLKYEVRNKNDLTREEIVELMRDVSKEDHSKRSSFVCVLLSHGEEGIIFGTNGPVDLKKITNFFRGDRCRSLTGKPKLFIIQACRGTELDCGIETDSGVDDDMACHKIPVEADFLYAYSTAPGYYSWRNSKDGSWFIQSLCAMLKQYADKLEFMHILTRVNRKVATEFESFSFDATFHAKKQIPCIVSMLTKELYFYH
Method in brief: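 Single-concentration screening at 25 uM in duplicate, with concentration-response follow-up to a 50 uM maximum for chemicals passing the threshold. Caspase-3 (human, E. coli-expressed) activity was read as substrate fluorescence after 1 h, with loss of signal relative to DMSO.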

[11] = target: Cytochrome P450 3A4 (Homo sapiens) (UniProt P08684); assay: NVS_ADME_hCYP3A4: NovaScreen (NVS) CYP450-related Enzyme Activity (ADME) Assay for human CYP3A4 (AID 2283110; active = hit-call score of the fitted dose curve at least 0.9, where 1 is the maximum)
Chain of Cytochrome P450 3A4 (Homo sapiens) (P08684 whole entry, looked up): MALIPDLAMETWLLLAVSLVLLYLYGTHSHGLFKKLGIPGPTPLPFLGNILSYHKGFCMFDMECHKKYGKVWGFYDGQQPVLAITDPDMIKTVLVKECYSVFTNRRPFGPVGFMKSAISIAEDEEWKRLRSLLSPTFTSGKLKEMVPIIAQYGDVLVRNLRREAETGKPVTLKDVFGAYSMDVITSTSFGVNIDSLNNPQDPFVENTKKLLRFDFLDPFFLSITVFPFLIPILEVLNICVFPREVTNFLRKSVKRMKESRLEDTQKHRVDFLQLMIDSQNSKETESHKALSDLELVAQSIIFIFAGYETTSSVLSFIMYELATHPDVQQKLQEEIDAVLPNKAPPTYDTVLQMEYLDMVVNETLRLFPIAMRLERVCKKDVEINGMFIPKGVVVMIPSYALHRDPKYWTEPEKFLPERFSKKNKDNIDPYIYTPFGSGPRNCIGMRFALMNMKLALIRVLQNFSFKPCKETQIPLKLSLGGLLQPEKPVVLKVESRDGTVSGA
Method in brief: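 Recombinant CYP3A4 from insect cells, fluorescence enzyme read-out, 0.33 h after chemical addition. Acetonitrile = negative control/baseline. Primary HTS: 10 uM in duplicate; actives re-tested in concentration series.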

[12] = target: Cytochrome P450 2C19 (Homo sapiens) (UniProt P33261); assay: NVS_ADME_hCYP2C19: NovaScreen (NVS) CYP450-related Enzyme Activity (ADME) Assay for human CYP2C19 (AID 2283113; active = hit-call score of the fitted dose curve at least 0.9, where 1 is the maximum;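 as to AC50: potency for inhibition seen as loss of fluorescent signal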)
Method in brief: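 Fluorescence intensity was measured 1 hour after chemicals were added to insect-cell-derived recombinant CYP2C19 with fluorogenic substrate. Decreased signal versus acetonitrile control was taken as reduced enzyme activity; initial testing used 10 uM in duplicate.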

[13] = target: human CYP2C9, CYP2C9 (gene 1559) (UniProt P11712); assay: NVS_ADME_hCYP2C9: NovaScreen (NVS) CYP450-related Enzyme Activity (ADME) Assay for human CYP2C9 (AID 2283108; active = hit-call score of the fitted dose curve at least 0.9, where 1 is the maximum)
Chain of human CYP2C9, CYP2C9 (gene 1559) (P11712 whole entry, looked up): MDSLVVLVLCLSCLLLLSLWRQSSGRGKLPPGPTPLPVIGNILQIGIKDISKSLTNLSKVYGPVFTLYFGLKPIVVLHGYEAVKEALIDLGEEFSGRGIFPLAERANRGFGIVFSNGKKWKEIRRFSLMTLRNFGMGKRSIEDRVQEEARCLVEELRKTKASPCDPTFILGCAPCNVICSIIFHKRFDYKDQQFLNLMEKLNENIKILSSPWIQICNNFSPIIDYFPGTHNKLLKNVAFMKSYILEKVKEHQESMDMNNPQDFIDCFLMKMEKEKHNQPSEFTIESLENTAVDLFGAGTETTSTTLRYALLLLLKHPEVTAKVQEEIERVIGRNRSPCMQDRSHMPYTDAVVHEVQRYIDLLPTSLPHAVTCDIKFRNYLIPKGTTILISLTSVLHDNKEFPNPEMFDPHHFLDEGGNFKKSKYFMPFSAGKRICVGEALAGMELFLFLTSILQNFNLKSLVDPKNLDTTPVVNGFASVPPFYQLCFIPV
Method in brief: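 Recombinant human CYP2C9 expressed in SF9 cells, fluorogenic substrate, fluorescence read 0.75 h after dosing. Chemicals first run in duplicate at 10 uM, with actives followed in concentration series; loss of signal versus acetonitrile baseline.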

Measured: AC50

Cc1ccc2ncccc2c1
not listed: [10] | Caspase-3 (Homo sapiens) | [11] | [12] | [13]
inactive: all other assays above

Cc1oc(-c2ccccc2)nc1CCOc1cccc2c1ccn2CCC(=O)O
active: [8] 9.92 µM
inactive: [1] | [2] | [3] | [4] | [5]

O=C(OCCCCCOC(=O)c1ccccc1)c1ccccc1
inactive: [1] | [2] | [3] | [4] | [5] | [10] | [9]

COc1cc(S(=O)(=O)O)c(C)cc1N=Nc1c(O)ccc2cc(S(=O)(=O)O)ccc12
inactive: [1] | [2] | [3] | [4] | [5]
active: [7] 19.9 µM | Caspase-3 (Homo sapiens) 15.3 µM

CC1(C)NC(=O)NC1=O
inactive: [1] | [2] | [3] | [4] | [5] | [9]

CCCCc1ccc2c(n1)[C@@H](c1ccc(OC)cc1C[C@H](C)C(=O)O)[C@H](C(=O)O)[C@H]2c1ccc2c(c1)OCO2
inactive: [1] | [2] | [3] | [4] | [5]
active: [8] 9.68 µM

CNC(=O)[C@H]1O[C@@H](n2cnc3c(NCc4cc(Cl)ccc4OCc4cc(C)no4)ncnc32)[C@H](O)[C@@H]1N
inactive: [1] | [2] | [3] | [4] | [5] | [10]

CCCCOC(=O)CCCCCCCCC(=O)OCCCC
inactive: [1] | [2] | [3] | [4] | [5]
active: [8] 2.12 µM

CCCCCC(=O)O
inactive: [1] | [2] | [3] | [4] | [5] | [10] | [9]

COc1cc(-c2nc(NC(=O)c3cc4cc(C)cc(C)c4n3CC(=O)O)sc2CCC2CCCCC2)c(OC)cc1Cl
active: [1] 4.63 µM | [2] 16.9 µM | [3] 16.9 µM | [4] 3.49 µM | [5] 3.85 µM | [7] 0.91 µM

CC(C)(C)c1cc(O)c(C(C)(C)C)cc1O
active: [2] 8.8 µM | [4] 27.8 µM
inactive: [1] | [3] | [5] | [10]

CCc1c(C(=O)NN2CCCCC2)nn(-c2ccc(Cl)cc2Cl)c1-c1ccc(Br)cc1
inactive: [11] | [12] | [7]
active: [1] 9.99 µM | [2] 11.8 µM | [3] 7.03 µM | [4] 7.06 µM | [5] 8.32 µM

CNCc1cc(F)ccc1Oc1ccc(Cl)c(Cl)c1
inactive: [1] | [5]
active: [2] 25.7 µM | [3] 20 µM | [4] 26.1 µM | [12] 1.11 µM

CCCc1cc(=O)[nH]c(=S)[nH]1
inactive: [1] | [2] | [3] | [4] | [5] | [6] | Caspase-3 (Homo sapiens)

FC(F)(F)C(F)(F)C(F)(F)C(F)(F)C(F)(F)C(F)(F)CCI
inactive: [1] | [2] | [3] | [4] | [5] | [6]

CCCCCCOCCO
inactive: [1] | [2] | [3] | [4] | [5] | [10]

CCCCC(CC)COC(=O)CC(C(=O)OCC(CC)CCCC)S(=O)(=O)O (configuration not stated)
active: [1] 38 µM | [2] 34.8 µM | [3] 33.6 µM | [4] 32.5 µM | [5] 36.2 µM | [13] 3.5 µM | [12] 4.49 µM | [7] 15.2 µM | [8] 1.35 µM

CN1CCN(Cc2cc(-c3ccc4[nH]c(=O)oc4c3)co2)[C@@H](c2ccc(F)cc2)C1
inactive: [1] | [5] | [12]
active: [2] 28.1 µM | [3] 9.71 µM | [4] 30.7 µM

Nc1ccccc1N
inactive: [1] | [2] | [3] | [4] | [5] | [8]

CCCCCCCCCCCCCCCCCC(=O)O
inactive: [1] | [3] | [5]
active: [2] 26.7 µM | [4] 24.1 µM | [7] 0.719 µM
